Assay [1] concerns the target Lysosomal acid glucosylceramidase (Homo sapiens) (UniProt P04062). The experiment in a line: Glucocerebrosidase-p2 (AID 348; in the data active = potency below about 10 µM; also: potency is read from the fitted curve at half-maximal effect). Particulars: purified GBA, blue fluorogenic substrate, 40 min. The method, boiled down: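 Normal human glucocerebrosidase (0.2 nM) with blue fluorogenic substrate (80 uM final) in citrate/phosphate pH 5.9 with 10mM sodium taurocholate, 0.01% tween-20; 40 min RT, NaOH/glycine stop; fluorescence Ex 365/Em 440; AC50 from a titration from 0.6 nM upwards.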

Assay [2] in a line: AP1 Signaling Pathway (AID 357).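 Also: ME-180 reporter cells stimulated with EGF at its EC50 level; % is scaled to controls: 0 for no effect and ±100 for the full control effect.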 As to conditions: ME-180 AP-1-bla reporter, EGF-induced, beta-lactamase ratio, 5 h; at 7.69 µM (top of the series) unless noted. Put shortly: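 Modulation of EGF-driven AP-1 transcription was assessed with a beta-lactamase reporter in ME-180 cells. Compound and EC50 EGF were co-incubated 5 hours at 37 °C before 2.5-hour CCF4 loading at room temperature and dual-emission reading.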

Assay [3] addresses Cytochrome P450 1A2 (Homo sapiens) (UniProt P05177). The experiment in a line: p450-cyp1a2 (AID 410; calls by dose curve; also: potency is read from the fitted curve at half-maximal effect). Particulars: recombinant CYP1A2, luciferin-ME demethylation, luminescence; series mostly up to 57 µM. The method, boiled down: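 O-Demethylation of luciferin 6' methyl ether by human CYP1A2 is monitored as luciferase luminescence. Substrate sits at Km (100uM); enzyme is 20nM. Values are scaled to 57 uM furafylline as maximal inhibition.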

Assay [4] in a line: NFAT Signaling Pathway (AID 444).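 Also: carbachol stimulus at about its EC50 of 1 µM final; % is scaled to controls: 0 for no effect and ±100 for the full control effect.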 Particulars: Jurkat NFAT-bla M1, carbachol, beta-lactamase ratio, 5 h; at 7.69 µM (top of the series) unless noted. Put shortly: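 Jurkat cells with NFAT-driven β-lactamase reporter and co-expressed M1 receptor, stimulated with carbachol (final 1 uM, ~EC50), compound titration, 5 h at 37 °C. CCF4 loaded 1 h at RT; 460/530 nm ratio gave %activity and AC50.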

The nature of assay [5]: Stat Signaling Pathway (AID 446).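 Also: ME-180 cervical cancer cells given 40 pM IL-6 alongside compound; SIE-controlled beta-lactamase reporter measured as 460/530 nm FRET emission ratio; % is scaled to controls: 0 for no effect and ±100 for the full control effect.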 As to conditions: ME-180 (cervical carcinoma) SIE beta-lactamase reporter, IL-6 stimulated, 5 h; at 7.69 µM (top of the series) unless noted. Put shortly:
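Compound effects on IL-6-induced STAT reporter activity were measured in ME-180 cells. After overnight culture, cells were co-treated with 40 pM IL-6 for 5 hrs before beta-lactamase substrate loading at room temperature.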

For assay [6], the target named is Glucocorticoid receptor (Homo sapiens) (UniProt P04150). Briefly: GR-EFC Redistribution (AID 451; calls by dose curve; also: potency is read from the fitted curve at half-maximal effect). As to conditions: CHO-K1 GR-EFC translocation, beta-gal luminescence, 2 h. The method, boiled down: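 CHO-K1 cells expressing nuclear EA and GR-ED fragments of b-gal; compounds titrated up to 46 uM final, 2 h at 37 C. GR nuclear translocation read as complemented b-gal luminescence after 1 h RT detection.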
Chain of Glucocorticoid receptor (Homo sapiens) (P04150 whole entry, looked up, the tested form may be a part): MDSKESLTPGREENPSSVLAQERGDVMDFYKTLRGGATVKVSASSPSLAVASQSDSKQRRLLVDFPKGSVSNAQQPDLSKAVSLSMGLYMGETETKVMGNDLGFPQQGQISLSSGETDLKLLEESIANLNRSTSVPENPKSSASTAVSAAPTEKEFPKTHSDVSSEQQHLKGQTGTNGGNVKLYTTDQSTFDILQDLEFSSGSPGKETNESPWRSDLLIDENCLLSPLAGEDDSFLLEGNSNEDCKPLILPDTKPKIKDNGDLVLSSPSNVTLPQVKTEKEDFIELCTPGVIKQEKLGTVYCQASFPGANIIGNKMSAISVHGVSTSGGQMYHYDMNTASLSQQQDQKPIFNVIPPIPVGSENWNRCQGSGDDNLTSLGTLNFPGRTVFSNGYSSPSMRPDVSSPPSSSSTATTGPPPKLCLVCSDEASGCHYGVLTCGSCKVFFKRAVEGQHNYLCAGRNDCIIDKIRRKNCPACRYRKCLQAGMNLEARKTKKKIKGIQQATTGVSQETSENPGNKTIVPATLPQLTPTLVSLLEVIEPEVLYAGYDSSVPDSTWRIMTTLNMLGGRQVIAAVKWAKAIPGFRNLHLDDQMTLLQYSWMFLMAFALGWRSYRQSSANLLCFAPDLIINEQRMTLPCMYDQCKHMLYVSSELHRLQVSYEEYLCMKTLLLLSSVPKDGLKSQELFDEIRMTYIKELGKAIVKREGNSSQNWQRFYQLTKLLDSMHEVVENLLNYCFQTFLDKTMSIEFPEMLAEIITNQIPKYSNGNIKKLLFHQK

Assay [7] addresses 3',5'-cyclic-AMP phosphodiesterase 4B (Homo sapiens) (UniProt Q07343). The experiment in a line: qHTS Assay for Inhibitors of PDE-IV (AID 607; active = well fitted activation curve with a large enough effect in the main read-out, with a control signal flat, not every such curve was filed as active; also: % of control where 0% means no effect). As to conditions: HEK293 ACTOne CNG channel cells, membrane potential fluorescence; series mostly up to 22.9 µM. Put shortly: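 ACTOne HEK293 cells carry a modified cAMP-gated CNG channel and express endogenous PDE4; plated 1000 cells/well, compounds up to 22.9 uM final. Membrane-potential dye fluorescence (ex 535/em 590) was read; parental cells received 10 uM forskolin + 100 uM RO 20-1724.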
For orientation: In qHTS, concentration-response curves come from the screen itself.

A short description of assay [8]: qHTS Assay for Lipid Storage Modulators (AID 1519; calls by dose curve). Particulars: Drosophila S3 cells, BODIPY lipid droplet/cell ratio, laser cytometry, cells loaded with oleic acid; for activity change, negative = inhibition: at 57.5 µM (top of the series). The method, boiled down:
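Cells seeded at 5,000 per well were treated with compounds over a concentration series and loaded with oleic acid (400 uM, as added). Lipid droplet fluorescence (488 nm excitation, 500-530 nm channel) was read by laser-scanning cytometry and normalized to 20 uM Triacsin C.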

The nature of assay [9]: Primary qHTS for small molecule stabilizers of the endoplasmic reticulum resident proteome: Secreted ER Calcium Modulated Protein (SERCaMP) assay (AID 1508630; active = well fitted curve in the direction sought with a large enough effect; an effect the other way counts as inactive or inconclusive; also: % is scaled to controls: 0 for no effect and ±100 for the full control effect). Particulars: SH-SY5Y GLuc-SERCaMP (Gaussia luciferase released on ER calcium loss) secretion, thapsigargin, luminescence; series mostly up to 38.4 µM. Put shortly:
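The SH-SY5Y reporter protocol was run at 3 concentrations up to 38.3 uM (primary) or 11 concentrations (follow-up): 16 h compound, 100 nM thapsigargin for 4 h, then extracellular luciferase luminescence.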

Assay [10] deals with Glucocorticoid receptor (Homo sapiens) (UniProt P04150). The experiment in a line: GR-GFP Redistribution (AID 450;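 active = compounds whose dose series gives a full or clear partial fitted curve of increased nuclear translocation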; also: potency is read from the fitted curve at half-maximal effect). As to conditions: U2OS GR-GFP nuclear translocation, laser cytometry, 2 h.
Assay [11] has as its target Mitogen-activated protein kinase 10 (Mus musculus) (UniProt Q61831). The experiment in a line: JNK3 AlphaScreen Assay (AID 530). As to conditions: JNK3 lysate, c-Jun phosphorylation; series mostly up to 57.1 µM. Put shortly: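 Activity was read by AlphaScreen after JNK3-containing HepG2 lysate (cytokine pre-activated) phosphorylated biotinylated GST-cJun with 10 uM ATP at room temperature. Phospho-Ser73 cJun antibody with Protein-A acceptor beads provided detection.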
In general terms: Bead proximity is the source of the signal in Alpha formats.

In assay [12] the target is Dual specificity protein kinase CLK4 (Homo sapiens) (UniProt Q9HAZ1). Briefly: qHTS Assay for Inhibitors of CDC-like Kinase 4 (ADP-Glo Assay) (AID 1771; active = well fitted curve in the direction sought with a large enough effect; an effect the other way counts as inactive or inconclusive; also: % is scaled to controls: 0 for no effect and ±100 for the full control effect; nearly all actives have a fitted effect of over 70% in size). Particulars: recombinant CLK4, ADP-Glo luminescence; series mostly up to 80 µM. The method, boiled down:
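Compounds are pin-transferred onto substrate mix (100 uM RS peptide, 1 uM ATP), then 25 nM Clk4 is added. After 1 hr at room temperature, ADP-Glo reagent runs 45 min, detection reagent 30 min, then luminescence is read.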

The target is the same in assay [13]. The experiment in a line: qHTS Assay for Inhibitors of CDC-like Kinase 4 (ADP-FP Assay) (AID 1795; active = well fitted curve in the direction sought with a large enough effect; an effect the other way counts as inactive or inconclusive;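 also: recombinant human CLK4 phosphorylating RS repeat peptide at 1 µM ATP; % is scaled to controls: 0 for no effect and ±100 for the full control effect; nearly all actives have a fitted effect of over 60% in size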). Particulars: Transcreener ADP fluorescence polarization; series mostly up to 50 µM. The method, boiled down:
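Inhibition of ADP formation by 6.25 nM Clk4 is measured using 1 uM ATP and 100 uM RS repeat peptide over one hour. Produced ADP displaces a fluorescent tracer from antibody, lowering polarization.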

Assay [14] deals with Ubiquitin carboxyl-terminal hydrolase 1 (Homo sapiens) (UniProt O94782). The experiment in a line: Inhibitors of USP1/UAF1: Pilot qHTS (AID 504865; active = well fitted curve in the direction sought with a large enough effect; an effect the other way counts as inactive or inconclusive;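 also: rhodamine fluorescence freed from ubiquitin-rhodamine substrate followed over time; top concentration of the series differs between compounds; % is scaled to controls: 0 for no effect and ±100 for the full control effect; nearly all actives have a fitted effect of over 35% in size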). As to conditions: purified USP1/UAF1, Ub-rhodamine cleavage fluorescence; series mostly up to 54.9 µM. The method, boiled down:
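Kinetic fluorescence assay: 1nM USP1/UAF1, 15 min compound preincubation, then 150nM Ub-Rho; 480/540 nm.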

Assay [15] addresses Cytochrome P450 3A4 (Homo sapiens) (UniProt P08684). The experiment in a line: qHTS Assay for Activators of Cytochrome P450 3A4 (AID 885; active = well fitted curve in the direction sought with a large enough effect; an effect the other way counts as inactive or inconclusive; also: nearly all actives have a fitted effect of over 65% in size). As to conditions: recombinant CYP3A4, Luciferin-PPXE luminescence, 60 min; series mostly up to 57.1 µM. The method, boiled down: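 CYP3A4 activity: Luciferin-PPXE O-dealkylation, 25uM substrate, 200mM KPO4, RT throughout. Read-out is luciferase luminescence; higher values reflect activation.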

Assay [16] is described as follows: Confirmatory qHTS for small molecule stabilizers of the endoplasmic reticulum resident proteome: Secreted ER Calcium Modulated Protein (SERCaMP) assay (AID 1508628; active = well fitted curve in the direction sought with a large enough effect; an effect the other way counts as inactive or inconclusive; also: nearly all actives have a fitted effect of over 40% in size; also: potency is read from the fitted curve at half-maximal effect). Particulars: SERCaMP secreted luciferase ER calcium/proteostasis reporter; series mostly up to 76.3 µM. Put shortly: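 Reporter secretion upon ER calcium depletion (100 nM thapsigargin, 4 h, 37C) is measured as medium luminescence with coelenterazine, after 16 h compound pretreatment of SH-SY5Y-GLuc-SERCaMP cells; primary at three concentrations up to 38.3 uM, follow-up at 11 (up to 76.6 uM).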

The mark [17] stands for this setting: measured here: cell count channel max response.
[18] abbreviates: measured here: lipid channel max response.

Results filed as inconclusive are left out. The source made the active and inactive calls. Unless noted, calls follow the shape of the dose curve; as a rule, active = well fitted curve in either direction with a large enough effect (not every such curve was filed as active); inconclusive = small, poorly fitted or top-dose-only effect, or another doubt; inactive = flat fitted curve, though single readings scatter.

Chain of Cytochrome P450 1A2 (Homo sapiens) (P05177 whole entry, looked up): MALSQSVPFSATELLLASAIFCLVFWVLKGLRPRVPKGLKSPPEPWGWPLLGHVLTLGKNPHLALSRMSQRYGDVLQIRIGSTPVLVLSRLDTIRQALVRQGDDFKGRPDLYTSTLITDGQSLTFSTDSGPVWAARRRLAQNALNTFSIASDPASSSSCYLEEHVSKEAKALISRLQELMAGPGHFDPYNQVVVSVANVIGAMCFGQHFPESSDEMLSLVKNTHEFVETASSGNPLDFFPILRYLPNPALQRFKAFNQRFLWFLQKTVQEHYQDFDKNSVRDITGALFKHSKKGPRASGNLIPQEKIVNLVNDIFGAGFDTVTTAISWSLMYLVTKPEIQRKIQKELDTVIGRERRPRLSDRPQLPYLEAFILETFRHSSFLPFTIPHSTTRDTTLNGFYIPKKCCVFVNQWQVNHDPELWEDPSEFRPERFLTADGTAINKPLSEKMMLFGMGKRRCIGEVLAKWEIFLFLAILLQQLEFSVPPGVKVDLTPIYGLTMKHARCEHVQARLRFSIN
Chain of Cytochrome P450 3A4 (Homo sapiens) (P08684 whole entry, looked up): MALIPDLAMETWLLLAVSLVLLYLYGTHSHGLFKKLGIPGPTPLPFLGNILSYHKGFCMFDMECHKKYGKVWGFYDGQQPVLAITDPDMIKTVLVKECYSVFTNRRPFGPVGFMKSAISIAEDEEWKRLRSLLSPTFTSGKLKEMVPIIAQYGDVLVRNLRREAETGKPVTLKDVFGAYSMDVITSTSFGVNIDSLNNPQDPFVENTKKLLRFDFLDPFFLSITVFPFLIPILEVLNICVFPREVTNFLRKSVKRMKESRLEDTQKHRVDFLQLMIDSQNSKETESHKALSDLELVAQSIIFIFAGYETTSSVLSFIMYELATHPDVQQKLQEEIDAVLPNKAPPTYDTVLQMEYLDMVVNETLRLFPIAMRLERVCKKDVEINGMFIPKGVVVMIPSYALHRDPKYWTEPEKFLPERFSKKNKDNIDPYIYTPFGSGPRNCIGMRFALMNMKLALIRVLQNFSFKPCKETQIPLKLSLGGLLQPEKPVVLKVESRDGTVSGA
Chain of 3',5'-cyclic-AMP phosphodiesterase 4B (Homo sapiens) (Q07343 whole entry, looked up): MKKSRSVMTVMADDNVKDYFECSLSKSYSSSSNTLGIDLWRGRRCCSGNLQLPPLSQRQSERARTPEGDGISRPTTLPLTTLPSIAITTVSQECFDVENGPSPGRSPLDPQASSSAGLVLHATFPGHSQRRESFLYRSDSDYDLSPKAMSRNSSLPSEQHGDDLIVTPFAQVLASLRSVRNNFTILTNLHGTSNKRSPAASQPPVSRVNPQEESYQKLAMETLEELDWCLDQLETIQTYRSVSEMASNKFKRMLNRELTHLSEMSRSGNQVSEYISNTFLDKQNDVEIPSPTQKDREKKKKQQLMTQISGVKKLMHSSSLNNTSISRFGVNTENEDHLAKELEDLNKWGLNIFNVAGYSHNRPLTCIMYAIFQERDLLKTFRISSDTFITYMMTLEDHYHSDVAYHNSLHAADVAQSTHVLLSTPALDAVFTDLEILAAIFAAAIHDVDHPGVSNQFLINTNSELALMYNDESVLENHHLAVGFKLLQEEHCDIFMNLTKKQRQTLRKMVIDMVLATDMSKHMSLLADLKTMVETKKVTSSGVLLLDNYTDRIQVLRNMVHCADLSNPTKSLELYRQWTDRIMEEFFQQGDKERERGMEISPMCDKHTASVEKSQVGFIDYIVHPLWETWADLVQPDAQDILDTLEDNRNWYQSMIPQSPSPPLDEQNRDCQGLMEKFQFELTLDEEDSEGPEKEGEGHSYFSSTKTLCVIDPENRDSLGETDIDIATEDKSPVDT
Chain of Lysosomal acid glucosylceramidase (Homo sapiens) (P04062 whole entry, looked up): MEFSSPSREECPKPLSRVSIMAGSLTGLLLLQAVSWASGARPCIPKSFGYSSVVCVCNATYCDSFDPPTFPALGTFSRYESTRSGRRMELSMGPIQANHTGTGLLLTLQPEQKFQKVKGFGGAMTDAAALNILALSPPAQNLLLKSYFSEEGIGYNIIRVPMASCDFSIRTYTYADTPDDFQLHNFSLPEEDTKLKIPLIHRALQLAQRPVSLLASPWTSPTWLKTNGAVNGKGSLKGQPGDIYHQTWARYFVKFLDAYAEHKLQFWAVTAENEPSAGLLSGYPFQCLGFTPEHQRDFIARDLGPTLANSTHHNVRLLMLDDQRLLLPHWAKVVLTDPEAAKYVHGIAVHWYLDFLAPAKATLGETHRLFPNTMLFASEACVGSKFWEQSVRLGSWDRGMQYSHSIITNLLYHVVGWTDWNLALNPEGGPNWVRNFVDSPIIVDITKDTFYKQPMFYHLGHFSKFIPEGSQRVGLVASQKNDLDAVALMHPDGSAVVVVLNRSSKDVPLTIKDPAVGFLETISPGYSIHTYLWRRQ
Chain of Ubiquitin carboxyl-terminal hydrolase 1 (Homo sapiens) (O94782 whole entry, looked up): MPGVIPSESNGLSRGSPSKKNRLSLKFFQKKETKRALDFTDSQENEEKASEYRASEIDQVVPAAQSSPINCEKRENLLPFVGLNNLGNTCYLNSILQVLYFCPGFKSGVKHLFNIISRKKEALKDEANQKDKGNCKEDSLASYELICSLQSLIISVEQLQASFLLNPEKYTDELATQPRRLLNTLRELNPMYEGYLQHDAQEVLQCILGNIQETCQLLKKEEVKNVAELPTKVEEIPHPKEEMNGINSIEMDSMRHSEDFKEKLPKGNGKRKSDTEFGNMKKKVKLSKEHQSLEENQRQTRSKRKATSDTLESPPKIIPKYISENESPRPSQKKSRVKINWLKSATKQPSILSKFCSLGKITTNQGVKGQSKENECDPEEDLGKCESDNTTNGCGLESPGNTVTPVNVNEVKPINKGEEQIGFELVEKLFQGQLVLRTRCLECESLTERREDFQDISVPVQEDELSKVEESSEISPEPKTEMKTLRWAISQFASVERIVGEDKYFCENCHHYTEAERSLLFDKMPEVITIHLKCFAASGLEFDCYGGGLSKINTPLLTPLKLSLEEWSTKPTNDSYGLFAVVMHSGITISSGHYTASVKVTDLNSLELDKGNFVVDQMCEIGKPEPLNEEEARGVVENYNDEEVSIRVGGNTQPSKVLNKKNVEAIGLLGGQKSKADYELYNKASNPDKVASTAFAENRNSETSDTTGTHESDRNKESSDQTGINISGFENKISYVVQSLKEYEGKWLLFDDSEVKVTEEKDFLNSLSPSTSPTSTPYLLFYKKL
Chain of Dual specificity protein kinase CLK4 (Homo sapiens) (Q9HAZ1 whole entry, looked up): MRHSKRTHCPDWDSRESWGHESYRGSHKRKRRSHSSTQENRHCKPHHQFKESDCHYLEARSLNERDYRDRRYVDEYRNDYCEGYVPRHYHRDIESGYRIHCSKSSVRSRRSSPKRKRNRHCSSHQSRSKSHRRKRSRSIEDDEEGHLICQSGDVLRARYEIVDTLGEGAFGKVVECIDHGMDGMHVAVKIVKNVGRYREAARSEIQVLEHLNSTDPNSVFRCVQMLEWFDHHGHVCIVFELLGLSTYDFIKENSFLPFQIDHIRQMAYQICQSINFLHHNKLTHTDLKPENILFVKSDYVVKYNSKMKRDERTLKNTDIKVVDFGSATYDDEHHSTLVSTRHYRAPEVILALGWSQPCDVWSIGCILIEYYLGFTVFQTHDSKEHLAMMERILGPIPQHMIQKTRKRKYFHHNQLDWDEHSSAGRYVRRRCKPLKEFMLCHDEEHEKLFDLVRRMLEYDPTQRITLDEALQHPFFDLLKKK

In the case of `c1ccc(-c2cccc(N3CC4(CCNCC4)C3)c2)cc1`, the Potency in [1] is > 11.4 µM (inactive); in [3], 12.6 µM (active); in assay [6] it was > 46 µM (inactive). Further, the activity change, negative = inhibition in [2] is 14.2% (inactive); in assay [4] it was 6.24% (inactive); in assay [8], -6.46% (inactive). In addition, the activity, negative = inhibition in [5] is 3.73% (inactive). Also, the Potency entry in [7] was “inactive”. The results for the max response in assay [8] (setting [17]) and in [8] (setting [18]) were -7.34% and -10.1%, respectively.

Consider `COc1ccc([C@H]2O[C@@H](c3ccc(OC)c(OC)c3)[C@H](C)[C@@H]2C)cc1OC`, for which the Potency result in [9] was “inactive”.

On to `Cn1c(=O)c(CCc2ccccc2)nc2cnc(OCc3ccccc3)nc21`, for which the figures for the activity change, negative = inhibition in [2], in assay [4] and in assay [8] were -26% (inactive), -3.3% (inactive) and 2.86% (inactive), respectively. In addition, the activity, negative = inhibition in assay [5] is -13% (inactive). The values for the Potency in [10] and in [6] were > 9.22 µM (inactive) and > 46 µM (inactive), respectively. The compound was called inactive in assay [11]. The Potency result in assay [7], in assay [12], in assay [13] and in assay [14] was “inactive” in each case. Further, the max response in assay [8] (setting [17]) came out at 13.9%; in [8] (setting [18]), 15.4%.

For the compound `Clc1ccccc1-c1nc(N2CCNCC2)c2ccccc2n1`, the Potency in assay [1] was > 11.4 µM (inactive); in [3], 2.51 µM (active); in assay [10] it was > 46 µM (inactive); in assay [6] it was > 46 µM (inactive); in assay [16], 12.6 µM (active). In addition, the activity change, negative = inhibition in assay [2] is -2.1% (inactive); in assay [4], -0.528% (inactive); in assay [8], 3.77% (inactive). Besides, in assay [5], the activity, negative = inhibition is 9.64% (inactive). Moreover, in [11], the result was inactive. The Potency result in assay [7] and in assay [15] was “inactive” each time. The results for the max response in assay [8] (setting [17]) and in assay [8] (setting [18]) were 7.62% and 12%, respectively.

Turning to `O=C(O)c1ccc(-c2ccc3cc(C45CC6CC(CC(C6)C4)C5)c(O)cc3c2)cc1`, the Potency result in assay [9] was “inactive”.

On to `COc1ccc(-c2nc3cnc(N4CCNCC4)nc3n(CCc3ccccc3)c2=O)cc1`, for which the Potency in assay [1] is > 11.4 µM (inactive); in assay [3], 15.8 µM (active); in assay [10] it was > 9.22 µM (inactive); in [6], > 46 µM (inactive). Also, the activity change, negative = inhibition is 111% [activator] (active) in assay [2] and -10.5% (inactive) in assay [8]. For the same compound, the Potency result in [7], in assay [15] and in assay [16] was “inactive” in each case. For the same compound, the max response is -3.35% in assay [8] (setting [17]) and -12.2% in assay [8] (setting [18]).

For `C/C=C/c1ccc2oc(-c3ccc(O)cc3)c(C)c2c1`, in assay [9], the Potency entry is “inactive”.

As to `N#CCCn1c(=O)c(CCc2ccccc2)nc2cnc(Oc3cccc(Cl)c3)nc21`, the Potency in assay [1] is > 11.4 µM (inactive); in assay [10], > 9.22 µM (inactive); in assay [6] it was > 46 µM (inactive). In assay [4], the activity change, negative = inhibition is -8.5% (inactive). Besides, in [11], the compound was classed as inactive. Further, the Potency entry in [7] and in assay [15] was “inactive” in each case.

Consider `Cc1ccccc1-c1nc(NC2CCNCC2)c2ccccc2n1`, for which the Potency in assay [1] was > 11.4 µM (inactive); in [3] it was 20 µM (active); in assay [10], > 46 µM (inactive); in [6], > 46 µM (inactive); in assay [16], 31.6 µM (active). Further, the activity change, negative = inhibition in assay [2] is 19.1% (inactive); in assay [4], 0.36% (inactive). For the same compound, in assay [5], the activity, negative = inhibition was -7.16% (inactive). Moreover, the result in assay [11] was inactive. In assay [7], the Potency result is “inactive”.

With `COc1ccc2cnoc(=O)c2c1OC`, the Potency result in [9] was “inactive”.

As to `FC(F)(F)c1ccccc1-c1nc(N2CCNCC2)c2ccccc2n1`, the Potency in [1] is > 11.4 µM (inactive); in [3], 10 µM (active); in assay [10], > 46 µM (inactive); in assay [6], > 46 µM (inactive); in assay [16], 20 µM (active). The activity change, negative = inhibition in assay [2] was 6.77% (inactive); in assay [8], 7.02% (inactive). Moreover, in assay [5], the activity, negative = inhibition is 11.2% (inactive). For the same compound, in [11], the compound was classed as inactive. The Potency result in assay [7] and in [14] was “inactive” each time. For the same compound, the values for the max response in [8] (setting [17]) and in assay [8] (setting [18]) were 13.7% and 21.9%, respectively.

The values are drawn from PubChem BioAssay (NCATS).
